Of roughly 7,900 targets only a part is listed; those with a hit were picked by preference. About 0.6% of all pairs of compound and target were hits.

UniProt P46063, sequence (P46063 whole entry, looked up): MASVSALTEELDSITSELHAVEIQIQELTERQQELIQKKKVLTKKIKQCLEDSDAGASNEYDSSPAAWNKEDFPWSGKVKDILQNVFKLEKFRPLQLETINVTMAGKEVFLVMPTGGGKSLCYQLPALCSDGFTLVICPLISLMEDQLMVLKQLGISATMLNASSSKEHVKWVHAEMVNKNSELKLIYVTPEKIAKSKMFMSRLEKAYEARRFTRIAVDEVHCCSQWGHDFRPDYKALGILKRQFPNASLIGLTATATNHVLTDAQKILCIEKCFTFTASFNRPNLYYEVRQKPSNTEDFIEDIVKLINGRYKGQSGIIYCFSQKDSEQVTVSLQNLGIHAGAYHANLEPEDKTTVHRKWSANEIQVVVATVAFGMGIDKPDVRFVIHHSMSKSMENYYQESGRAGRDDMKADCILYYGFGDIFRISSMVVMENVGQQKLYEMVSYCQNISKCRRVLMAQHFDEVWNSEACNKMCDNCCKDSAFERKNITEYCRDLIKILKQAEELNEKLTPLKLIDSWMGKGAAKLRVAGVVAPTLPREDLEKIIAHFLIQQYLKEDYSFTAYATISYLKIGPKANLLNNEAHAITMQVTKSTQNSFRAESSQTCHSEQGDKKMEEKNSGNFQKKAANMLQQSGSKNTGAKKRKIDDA
UniProt P60602, sequence (P60602 whole entry, looked up): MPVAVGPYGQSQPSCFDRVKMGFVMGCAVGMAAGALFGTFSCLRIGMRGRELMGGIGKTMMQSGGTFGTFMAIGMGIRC
UniProt Q5VUM1, sequence (Q5VUM1 whole entry, looked up): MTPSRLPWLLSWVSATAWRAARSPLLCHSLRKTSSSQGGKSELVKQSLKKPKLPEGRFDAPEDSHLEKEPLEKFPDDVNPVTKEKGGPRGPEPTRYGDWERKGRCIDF
UniProt P58004, sequence (P58004 whole entry, looked up): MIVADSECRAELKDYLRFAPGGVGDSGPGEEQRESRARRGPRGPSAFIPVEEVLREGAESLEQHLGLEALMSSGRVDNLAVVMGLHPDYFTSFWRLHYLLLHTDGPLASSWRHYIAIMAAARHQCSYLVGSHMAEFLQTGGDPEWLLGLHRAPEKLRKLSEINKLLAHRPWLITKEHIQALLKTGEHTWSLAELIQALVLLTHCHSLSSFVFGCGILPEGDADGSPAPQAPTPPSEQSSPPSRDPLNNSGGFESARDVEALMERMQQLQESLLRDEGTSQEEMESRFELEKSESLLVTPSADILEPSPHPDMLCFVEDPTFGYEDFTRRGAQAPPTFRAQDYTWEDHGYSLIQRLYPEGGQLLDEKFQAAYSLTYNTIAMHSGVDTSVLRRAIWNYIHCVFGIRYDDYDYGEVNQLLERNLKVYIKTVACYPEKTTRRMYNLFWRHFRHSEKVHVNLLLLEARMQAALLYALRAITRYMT
UniProt Q86VR2, sequence (Q86VR2 whole entry, looked up): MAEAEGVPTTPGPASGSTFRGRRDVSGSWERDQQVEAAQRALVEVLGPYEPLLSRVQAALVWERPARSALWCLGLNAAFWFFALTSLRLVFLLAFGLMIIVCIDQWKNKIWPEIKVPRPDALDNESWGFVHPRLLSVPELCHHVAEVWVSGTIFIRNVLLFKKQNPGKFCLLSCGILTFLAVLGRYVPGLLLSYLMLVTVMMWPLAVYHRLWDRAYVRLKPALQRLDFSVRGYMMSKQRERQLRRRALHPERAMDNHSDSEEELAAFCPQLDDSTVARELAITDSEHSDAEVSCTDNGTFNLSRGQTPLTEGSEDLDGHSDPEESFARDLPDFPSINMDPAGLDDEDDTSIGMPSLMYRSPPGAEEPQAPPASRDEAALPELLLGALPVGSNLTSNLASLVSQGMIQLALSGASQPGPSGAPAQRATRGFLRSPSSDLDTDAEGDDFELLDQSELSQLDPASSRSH
UniProt Q96D15, sequence (Q96D15 whole entry, looked up): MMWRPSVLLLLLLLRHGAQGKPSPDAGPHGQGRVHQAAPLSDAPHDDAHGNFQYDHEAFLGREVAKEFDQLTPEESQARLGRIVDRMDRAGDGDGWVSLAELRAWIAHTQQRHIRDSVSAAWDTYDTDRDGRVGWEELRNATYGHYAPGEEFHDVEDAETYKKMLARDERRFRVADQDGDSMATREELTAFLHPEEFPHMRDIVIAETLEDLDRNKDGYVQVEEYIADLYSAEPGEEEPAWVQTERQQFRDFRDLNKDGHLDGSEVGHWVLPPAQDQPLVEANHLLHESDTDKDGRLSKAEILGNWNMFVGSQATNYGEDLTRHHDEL
UniProt Q01196, sequence (Q01196 whole entry, looked up): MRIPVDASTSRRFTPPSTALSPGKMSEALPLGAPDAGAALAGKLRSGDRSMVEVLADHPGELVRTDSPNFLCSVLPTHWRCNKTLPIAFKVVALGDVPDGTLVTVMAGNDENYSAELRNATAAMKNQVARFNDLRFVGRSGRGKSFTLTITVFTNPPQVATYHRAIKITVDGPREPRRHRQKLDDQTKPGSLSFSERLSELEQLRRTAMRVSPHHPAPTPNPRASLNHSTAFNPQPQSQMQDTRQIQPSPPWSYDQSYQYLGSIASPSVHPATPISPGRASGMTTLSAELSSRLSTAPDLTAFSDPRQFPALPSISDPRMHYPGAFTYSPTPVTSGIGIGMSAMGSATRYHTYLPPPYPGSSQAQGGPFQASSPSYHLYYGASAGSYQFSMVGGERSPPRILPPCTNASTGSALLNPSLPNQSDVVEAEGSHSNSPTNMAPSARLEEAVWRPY
UniProt Q92930, sequence (Q92930 whole entry, looked up): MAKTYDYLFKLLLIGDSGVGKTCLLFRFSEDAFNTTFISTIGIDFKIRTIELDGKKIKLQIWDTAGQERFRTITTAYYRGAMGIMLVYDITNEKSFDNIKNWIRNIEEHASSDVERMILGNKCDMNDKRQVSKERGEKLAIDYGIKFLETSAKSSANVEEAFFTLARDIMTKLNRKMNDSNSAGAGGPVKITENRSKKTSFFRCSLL
UniProt Q99719, sequence (Q99719 whole entry, looked up): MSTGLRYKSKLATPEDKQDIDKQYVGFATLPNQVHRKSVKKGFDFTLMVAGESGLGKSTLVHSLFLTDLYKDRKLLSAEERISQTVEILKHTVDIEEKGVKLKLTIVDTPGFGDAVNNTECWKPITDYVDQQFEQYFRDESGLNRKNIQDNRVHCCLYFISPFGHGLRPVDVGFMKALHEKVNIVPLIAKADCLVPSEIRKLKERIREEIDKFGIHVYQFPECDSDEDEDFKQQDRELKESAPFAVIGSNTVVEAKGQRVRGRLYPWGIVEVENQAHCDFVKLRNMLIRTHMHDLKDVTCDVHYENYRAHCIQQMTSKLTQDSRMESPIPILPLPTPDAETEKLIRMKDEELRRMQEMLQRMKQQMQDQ
UniProt O75056, sequence (O75056 whole entry, looked up): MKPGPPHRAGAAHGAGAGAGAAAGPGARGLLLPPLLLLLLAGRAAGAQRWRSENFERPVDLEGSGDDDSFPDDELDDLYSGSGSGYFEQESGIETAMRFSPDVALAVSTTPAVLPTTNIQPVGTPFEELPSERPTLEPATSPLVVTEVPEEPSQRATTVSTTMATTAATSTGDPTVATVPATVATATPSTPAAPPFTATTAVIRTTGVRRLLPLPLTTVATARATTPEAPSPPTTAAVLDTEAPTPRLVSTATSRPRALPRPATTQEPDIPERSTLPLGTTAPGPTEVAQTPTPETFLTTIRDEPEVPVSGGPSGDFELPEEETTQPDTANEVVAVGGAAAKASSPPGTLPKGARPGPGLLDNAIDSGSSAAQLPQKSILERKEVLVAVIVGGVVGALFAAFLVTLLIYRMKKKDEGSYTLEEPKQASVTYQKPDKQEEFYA
UniProt Q8IZE3, sequence (Q8IZE3 whole entry, looked up): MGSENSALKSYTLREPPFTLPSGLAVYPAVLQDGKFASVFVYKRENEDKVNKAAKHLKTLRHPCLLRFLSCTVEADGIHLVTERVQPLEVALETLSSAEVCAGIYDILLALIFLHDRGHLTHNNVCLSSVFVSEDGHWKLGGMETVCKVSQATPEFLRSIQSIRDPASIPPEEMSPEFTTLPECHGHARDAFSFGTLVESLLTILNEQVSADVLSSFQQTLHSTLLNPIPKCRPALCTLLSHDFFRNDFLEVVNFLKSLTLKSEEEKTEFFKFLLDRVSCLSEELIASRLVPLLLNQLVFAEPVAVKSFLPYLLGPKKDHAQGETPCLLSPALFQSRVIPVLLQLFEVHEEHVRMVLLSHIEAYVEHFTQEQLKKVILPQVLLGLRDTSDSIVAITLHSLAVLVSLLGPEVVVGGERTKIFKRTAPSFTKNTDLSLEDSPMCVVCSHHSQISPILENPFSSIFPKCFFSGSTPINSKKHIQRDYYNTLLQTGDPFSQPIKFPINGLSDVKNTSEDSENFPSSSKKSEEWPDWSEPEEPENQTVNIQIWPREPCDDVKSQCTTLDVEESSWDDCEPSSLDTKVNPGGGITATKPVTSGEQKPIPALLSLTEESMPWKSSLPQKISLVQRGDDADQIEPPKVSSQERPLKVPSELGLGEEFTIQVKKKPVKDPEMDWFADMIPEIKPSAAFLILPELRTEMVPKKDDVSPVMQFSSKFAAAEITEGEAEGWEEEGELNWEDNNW
UniProt Q92696, sequence (Q92696 whole entry, looked up): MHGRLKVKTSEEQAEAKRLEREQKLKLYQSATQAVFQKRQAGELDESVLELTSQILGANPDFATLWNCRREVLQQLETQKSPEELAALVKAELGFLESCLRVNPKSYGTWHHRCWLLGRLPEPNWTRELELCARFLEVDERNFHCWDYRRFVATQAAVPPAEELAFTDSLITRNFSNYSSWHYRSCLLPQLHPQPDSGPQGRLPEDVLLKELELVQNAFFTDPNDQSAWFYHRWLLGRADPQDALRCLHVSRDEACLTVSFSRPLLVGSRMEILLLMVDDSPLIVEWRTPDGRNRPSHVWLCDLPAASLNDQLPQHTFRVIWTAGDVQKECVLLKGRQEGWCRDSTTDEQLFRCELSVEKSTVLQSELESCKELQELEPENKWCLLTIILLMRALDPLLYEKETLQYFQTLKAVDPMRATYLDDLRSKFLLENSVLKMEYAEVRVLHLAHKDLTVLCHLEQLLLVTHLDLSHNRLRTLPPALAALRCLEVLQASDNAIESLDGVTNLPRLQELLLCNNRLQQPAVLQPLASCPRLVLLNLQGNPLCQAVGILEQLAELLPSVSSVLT

Compound in this assay: c1cn2cc(-c3ccc4cn[nH]c4c3)nc(Nc3ccc(N4CCOCC4)cc3)c2n1 [entospletinib]
The assay can be described thus: log2 fold change, soluble protein after heating vs DMSO (PISA); higher = thermal stabilisation; K562 cells, 10 uM, 30 min; active = over 0.2 and 3.5 SD of the protein, either way, in both replicates (recomputed). Put shortly: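 Soluble protein was defined as the supernatant after 21,000xg for 90 min. It came from K562 cells at 2×10^6 cells/mL given 10 μM compound for 30 min, heated in aliquots for 3 min across 48°C-58°C, pooled, and extracted in PBS with 0.5% NP-40 at 4°C, and was quantified by TMTpro 16plex LC-MS/MS with equalised channel sums. Thermal stability against control samples, from duplicates, is reported as log2 fold change.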
For SCAMP2 (UniProt H3BUB6), the log2 fold change was 0.154 (inactive).
Then RUFY3 isoform 3 (UniProt Q7L099), with -0.046 (inactive); and SEC16A isoform 5 (UniProt O15027), with 0.069 (inactive); and SIK3 (UniProt H0Y4E8), with 0.021 (inactive).
As to RBM33 (UniProt Q96EV2), the log2 fold change is 0 (inactive).
Turning to RAB3IL1 (UniProt Q8TBN0), the log2 fold change was 0.005 (inactive).
In the case of SGPL1 (UniProt O95470), the log2 fold change is -0.017 (inactive).
The value for RPS6KA2 isoform 2 (UniProt Q15349) was 0.013 (inactive); that for RECQL (UniProt P46063) was 0.012 (inactive); that for RAB5C isoform 2 (UniProt P51148) was -0.006 (inactive).
Regarding RUNX1 isoform 8 (UniProt Q01196), the log2 fold change is 0.116 (inactive).
The value for REL (UniProt Q04864) was 0.054 (inactive); that for RBM8A (UniProt Q9Y5S9) was 0.061 (inactive); that for RETREG3 (UniProt Q86VR2) was 0.015 (inactive).
On to RBM25 (UniProt P49756), for which the log2 fold change is -0.078 (inactive).
Then RDH13 (UniProt Q8NBN7), with -0.009 (inactive).
Then RCN3 (UniProt Q96D15), with -0.156 (inactive).
The value for SERINC3 (UniProt Q13530) was 0.01 (inactive); that for SCYL3 isoform 2 (UniProt Q8IZE3) was -0.09 (inactive).
For the target SDHAF4 (UniProt Q5VUM1), the log2 fold change was -0.018 (inactive).
The value for RAP2C (UniProt Q9Y3L5) was 0.017 (inactive).
The value for SEPTIN5 (UniProt Q99719) was -0.011 (inactive); that for RHOXF2 (UniProt Q9BQY4) was 0.062 (inactive).
The value for RFC3 (UniProt P40938) was -0.037 (inactive).
As to RPS3 (UniProt E9PJN9), the log2 fold change is 0.2 (inactive).
Then RAB3D (UniProt O95716), with 0.004 (inactive).
The value for RABGGTA (UniProt Q92696) was -0.013 (inactive); that for SH2D1B (UniProt O14796) was -0.372 (inactive).
On to SCAMP2 (UniProt O15127), for which the log2 fold change is -0.078 (inactive).
The value for RAB8B (UniProt Q92930) was -0.04 (inactive); that for SLC19A1 (UniProt P41440) was -0.121 (inactive); that for RPS12 (UniProt P25398) was 0.055 (inactive).
Turning to RPL31 (UniProt P62899), the log2 fold change was 0.098 (inactive).
For the target SDC3 (UniProt O75056), the log2 fold change is -0.853 (active).
For the target ROMO1 (UniProt P60602), the log2 fold change was 0.045 (inactive).
Take RTN4IP1 (UniProt Q8WWV3): the log2 fold change is -0.003 (inactive).
The value for SESN2 (UniProt P58004) was 0.167 (inactive); that for SLBP (UniProt Q14493) was -0.101 (inactive).

The record behind these values is the supplement of paper PMC10849652.
